# G9a block – G9a (human) methyltransferase inhibition; Potency, µM (top dose mostly 102 µM), most hits filed as inhibitors; G9a H3K9 monomethylation, AlphaScreen, 2 h; hit rate 8.8% among 350,000; Q96KQ7; note: nearly all actives have a fitted effect of over 75% in size
# Target sequence (Q96KQ7 913-1193 limits assumed): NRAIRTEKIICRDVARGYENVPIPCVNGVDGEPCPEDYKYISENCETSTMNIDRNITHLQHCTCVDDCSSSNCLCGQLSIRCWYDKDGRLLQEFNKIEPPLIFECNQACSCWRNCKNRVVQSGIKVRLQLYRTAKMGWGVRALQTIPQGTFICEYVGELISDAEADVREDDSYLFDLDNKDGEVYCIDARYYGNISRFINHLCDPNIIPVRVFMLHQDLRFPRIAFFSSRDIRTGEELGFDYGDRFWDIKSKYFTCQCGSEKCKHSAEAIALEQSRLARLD
#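 AlphaScreen read-out: biotin-H3K9 peptide (500 nM) methylation by 20 nM enzyme with 20 uM SAM, 2 h at room temperature after 15 min compound preincubation; anti-monomethyl H3K9 antibody plus donor/acceptor beads, 10 min dark.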
# BAZ2B block – BAZ2B (human) inhibition. Q9UIF8. AlphaScreen BAZ2B-H3K14Ac peptide displacement. hit rate 4.4% among 360,000. Potency, µM (series often up to 114 µM), most hits filed as inhibitors; note: nearly all actives have a fitted effect of over 60% in size
#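 BAZ2B (50 nM) with biotin-H3(5-23)K14Ac peptide (50 nM) in PBS pH 7.4, 0.01% Tween-20, preformed 30 min, then compound 30 min at room temperature; top concentration 110uM. AlphaScreen streptavidin donor/nickel chelate acceptor beads (10 ug/mL final), 20 min dark, signal read.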
# HP1b binding inh – blocks HP1-beta chromodomain binding to methylated histone tails | P83916 | AlphaScreen HP1-beta / biotin-H3K9me3 peptide binding | Potency, µM (titrated, usually from 114 µM), most hits filed as inhibitors | hit rate 0.56% among 390,000 | AID 540317; note: nearly all actives have a fitted effect of over 70% in size
#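 HP1-beta protein (50 nM final) preincubated 30 min at room temperature with biotinylated H3(1-18)K9me3 peptide (50 nM) in PBS pH 7.4, 0.01% Tween-20, then compound added for 30 min. AlphaScreen streptavidin donor/nickel chelate acceptor beads (10 ug/mL final), 30 min dark, luminescence read.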
# JMJD2A Tudor – inhibitors of human JMJD2A Tudor domain; O75164; AlphaScreen JMJD2A-Tudor / H3K4me3 peptide binding; hit rate 4.4% among 390,000; Potency, µM (titrated, usually from 114 µM), actives largely listed as inhibitors; note: nearly all actives have a fitted effect of over 50% in size
# PLK1 PBD inh – inhibitors of human PLK1 polo-box domain binding; Plk1 PBD binding of FITC phosphopeptide, fluorescence polarization; Potency, µM, most hits filed as inhibitors; hit rate 2.8% among 360,000; note: series mostly up to about 57 µM; nearly all actives have a fitted effect of over 65% in size
# PI5P4K alpha inh – inhibitors of human PI5P4K alpha; P48426; hit rate 1.2% among 330,000; AID 652105; max response, %; PI5P4Kalpha enzyme, ADP-Glo luminescence, 60 min; stronger effect = lower value; active = max response of -50% or lower; inconclusive = between -30% and -50%; inactive = -30% or higher; note: value at the top dose of about 77 µM
# Target sequence (P48426 whole entry, looked up): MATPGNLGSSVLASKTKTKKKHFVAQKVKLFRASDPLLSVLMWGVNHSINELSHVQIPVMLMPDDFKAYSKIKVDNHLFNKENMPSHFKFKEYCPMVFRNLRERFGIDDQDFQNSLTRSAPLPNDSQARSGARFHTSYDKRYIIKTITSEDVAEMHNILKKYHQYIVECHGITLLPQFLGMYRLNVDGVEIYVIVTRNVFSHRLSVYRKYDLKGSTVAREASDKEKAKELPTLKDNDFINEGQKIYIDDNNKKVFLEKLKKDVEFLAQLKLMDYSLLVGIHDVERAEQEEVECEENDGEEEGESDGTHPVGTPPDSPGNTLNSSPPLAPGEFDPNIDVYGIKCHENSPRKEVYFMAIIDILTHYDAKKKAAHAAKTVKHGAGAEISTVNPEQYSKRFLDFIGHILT
#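 Enzyme plus substrate dispensed, test compounds pinned in, then ATP (5 microM final) added. After 60 min at RT, ADP-Glo reagent 1 for 45 min and reagent 2 for 30 min preceded luminescence imaging.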
# Numbers stand for hits; i = inactive; ? = inconclusive; nt = no result given; ! = a repeat was not active; [ ] = remark or other dose. A selection: hits, their analogues and other compounds. The true share with any hit is near 12%. Unless noted, calls come from the whole dose curve; as a rule, active = well fitted curve in the direction sought with a large enough effect; inconclusive = small, poorly fitted or top-dose-only effect, or another doubt; inactive = no such curve, though single readings can be large; an effect the other way counts as inactive or inconclusive.
SMILES,G9a block,BAZ2B block,HP1b binding inh,JMJD2A Tudor,PLK1 PBD inh,PI5P4K alpha inh
COC(=O)C1=C(C)NC(=O)/C1=C\N(C)C,40µM,i,i,i,i,i
CCOC(=O)c1cnc2c(C(=O)OCC)cnn2c1N,nt,i,i,i,i,i
CCCCCCOc1cccc(N)c1,?,i,i,i,i,nt
O=C(COc1ccc(Cl)cc1)Nc1nnc(-c2ccco2)o1,i,22µM,i,28µM,i,i
CC(C)c1nn2c(=O)cc(COC(=O)c3ccc(NC(=O)c4ccccc4Cl)cc3)nc2s1,i,i,i,i,nt,nt
COc1c(O)cc2c(c1O)[C@@H]1O[C@H](CO)[C@@H](O)[C@H](O)[C@H]1OC2=O,i[2.33 µM],i,i,i,i,i
Oc1c(C=Nc2ccc(Cl)cn2)sc2ccccc12,i,i,i,i,i,i
COc1ccc(/C=C(\C#N)C(=O)NCc2ccccc2)cc1O,i,i,i,i,i,i
O=C(Nc1cccc(-n2cnnn2)c1)c1ccc(Cl)cc1Cl,i,i,i,?,29.9µM,i
CCCCn1c(=O)[nH]c(=O)c2c1nc(-c1ccc(-c3ccccc3)cc1)n2C,40µM,i,i,i,i,i
COC(=O)/C(=C\C(=O)c1ccc([N+](=O)[O-])cc1)Nc1ccc(OC)cc1,nt,5.6µM,11µM,18µM,i,i
Cc1cc(Cl)c(S(=O)(=O)Nc2ccon2)cc1OCC(=O)NC1CCCCC1,i,i,i,i,i,i
Cc1cc(C)nc(SCCc2ccncc2)n1,4µM,i,i,4.5µM,?,i
Cn1cc([N+](=O)[O-])c(C(=O)NC2CCCC2)n1,i,i,i,i,i,i
O=C(NCCCN1CCc2ccccc2C1)Nc1ccc(Cl)cc1,71µM,i,i,i,i,nt
COc1ccc(CCNC(=O)CSc2cn(CCNC(=O)c3ccccc3F)c3ccccc23)cc1OC,i,i,i,i,nt,nt
CCN1CCc2c(sc(NC(=O)c3ccc(S(=O)(=O)N(CC)c4ccccc4)cc3)c2C(N)=O)C1,?,i,i,i,i,i
Cc1c(O)ccc(C(=O)CN2CCN(c3ccccc3F)CC2)c1O,?,?,i,i,i,i
CC(=O)C1=NN(c2ccccc2)C(c2cccs2)N1c1ccc(N(C)C)cc1 (stereo not drawn),28µM,45µM,?,14µM,i,nt
CC(=O)NC(c1ccc(Cl)cc1)c1ccc2cccnc2c1O (stereo not drawn),nt,nt,i,?,i,i
CC1=C(/C=C/C(C)=C\C=C\C(C)=C\C(=O)O)C(C)(C)CCC1,22µM!,nt,nt,nt,nt,nt
CC(=O)Nc1nc(=O)c2ccccc2s1,22µM,i,i,i,i,nt
C=CCOc1ccc(/C=C2\SC(=Nc3cccnc3)NC2=O)cc1,nt,i,i,i,i,i
O=c1[nH]c(C2CCN(S(=O)(=O)c3ccccc3)CC2)nc2c1nnn2Cc1ccccc1,?,i,i,50µM,24µM,i
O=C(NCCCN1CCOCC1)c1ccc2c(=O)n(Cc3ccc(Cl)cc3)c(=S)[nH]c2c1,7.1µM,i,i,i,i,i
SMILES,G9a block,BAZ2B block,HP1b binding inh,JMJD2A Tudor,PLK1 PBD inh,PI5P4K alpha inh
C/C(=N\OCc1nc2ccccc2c(=O)n1/N=C/c1cc(C)cc([N+](=O)[O-])c1O)c1ccccc1,nt,7.9µM,i,i,i,i
O=C(c1ccccc1)N1CCN(C(=O)c2ccccc2)CC1,?,i,i,i,i,i
Cc1ccc(-n2nc3c(c2NC(=O)/C=C\c2ccc4c(c2)OCO4)CSC3)c(C)c1,i,i,i,i,i,i
CCOc1ccc(-n2c(C)cc(/C=N/N(C)C)c2C)cc1,45µM,?,i,45µM,i,i
COc1cc(/C=C/CN2CCC(CO)(CC3CCCCO3)CC2)ccc1O (stereo not drawn),56µM,i,i,i,i,i
Oc1c(C(c2ccccc2)N2CCC3(CC2)OCCO3)sc2nc(-c3ccco3)nn12 (stereo not drawn),i,i,i,i,nt,nt
CCOC(=O)c1cc(S(=O)(=O)N2CCN(c3cc(Cl)ccc3C)CC2)[nH]n1,13µM,?,i,?,nt,nt
COc1cc(C2C(C(=O)N3CCOCC3)=C(C)NC3=C2C(=O)CCC3)ccc1OC(C)=O (stereo not drawn),1.6µM,i,i,i,i,nt
Cc1csc(NC(=O)C2CSC3(C)CCC(=O)N23)n1 (stereo not drawn),nt,i,i,i,i,i
N#CCCn1c(=O)c(-c2cccs2)nc2cnc(Oc3ccccc3)nc21,i[12.7 µM],nt,nt,nt,nt,nt
COc1cccc(CN(C)CC(=O)Nc2sc3c(c2C#N)CCC3)c1OC,i,79µM,i,i,i,i
CCOc1ccccc1NC(=O)C(OC(=O)c1cnccn1)c1ccccc1 (stereo not drawn),i,i,i,i,i,i
O=S(=O)(Nc1nnc(C2CC2)s1)c1ccccc1,50µM,i,i,i,?,i
Cn1c(=O)n(-c2cccc(Cl)c2)c(=O)n1C,i,i,i,i,i,nt
CCOCc1[nH]c(=S)[nH]c(=O)c1Cc1ccc(OCC)cc1,nt,i,i,i[11.4 µM],27µM,i
COc1cc(NC(=O)C2CCN(c3cnccn3)CC2)cc(OC)c1OC,i,i,i,i,i,i
CC1CN(C(=O)N2CCC(C(=O)NC3CCCCCC3)CC2)c2cc(Cl)ccc2O1 (stereo not drawn),?,i,?,i,nt,nt
O=C(C=Cc1ccco1)c1ccco1,nt,nt,i,i,i,i
Oc1ccc(/C=N/n2cnn(Cc3ccccc3Cl)c2=S)c(O)c1,3.2µM,i,i,?,11µM,i
COc1ccc(OCCOC(=O)CNC(=O)c2ccc(F)cc2)cc1,nt,nt,nt,nt,i,i
C[C@](N)(Cc1ccc(O)c(O)c1)C(=O)O,0.45µM!,16µM,?,20µM,i,-67
CC(=O)Nc1cc(O)c2nonc2c1O,nt,nt,?,25µM,nt,nt
O=C(Cn1cc(S(=O)(=O)Cc2ccccc2F)c2ccccc21)N1CCOCC1,22µM,i,i,i,i,i
CCOCCc1nn2c(=O)cc(COC(=O)c3ccccc3NC(=O)c3cccs3)nc2s1,i,i,i,i,nt,nt
CCOc1ccc(C(C)=O)cc1COc1ccc(-c2nnco2)cc1,nt,50µM,i,i,i,i

# From PubChem BioAssay
